Data on 39 targets can be found in the supplement of paper PMC10849652.

About 8,800 targets were measured; listed, in parts, are those with a hit and a random draw of the rest. About 0.5% of all pairs of compound and target were hits.

UniProt P15735, sequence (P15735 whole entry, looked up): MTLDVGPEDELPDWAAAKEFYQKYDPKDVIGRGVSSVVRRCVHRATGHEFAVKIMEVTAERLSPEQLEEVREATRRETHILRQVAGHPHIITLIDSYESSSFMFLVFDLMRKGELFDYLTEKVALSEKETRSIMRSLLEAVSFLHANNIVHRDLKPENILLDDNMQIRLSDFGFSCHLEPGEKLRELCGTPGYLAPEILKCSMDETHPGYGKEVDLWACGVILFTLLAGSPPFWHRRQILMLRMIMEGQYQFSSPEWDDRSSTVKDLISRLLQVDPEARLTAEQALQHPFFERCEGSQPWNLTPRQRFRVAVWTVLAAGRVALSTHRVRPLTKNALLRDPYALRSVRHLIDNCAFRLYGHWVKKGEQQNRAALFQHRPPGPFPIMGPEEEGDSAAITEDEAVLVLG
UniProt P49642, sequence (P49642 whole entry, looked up): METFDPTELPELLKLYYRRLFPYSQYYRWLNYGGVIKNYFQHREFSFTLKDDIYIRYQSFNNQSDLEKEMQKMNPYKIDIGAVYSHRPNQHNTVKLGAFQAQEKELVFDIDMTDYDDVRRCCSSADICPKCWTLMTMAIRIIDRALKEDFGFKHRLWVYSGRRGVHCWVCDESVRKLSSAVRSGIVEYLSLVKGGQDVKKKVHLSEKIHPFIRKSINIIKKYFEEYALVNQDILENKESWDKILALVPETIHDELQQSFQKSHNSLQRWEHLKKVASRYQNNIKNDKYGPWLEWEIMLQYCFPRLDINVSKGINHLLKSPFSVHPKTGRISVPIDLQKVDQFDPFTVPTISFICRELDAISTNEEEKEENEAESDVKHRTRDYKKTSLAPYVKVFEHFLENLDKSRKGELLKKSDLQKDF
UniProt Q9UBV8, sequence (Q9UBV8 whole entry, looked up): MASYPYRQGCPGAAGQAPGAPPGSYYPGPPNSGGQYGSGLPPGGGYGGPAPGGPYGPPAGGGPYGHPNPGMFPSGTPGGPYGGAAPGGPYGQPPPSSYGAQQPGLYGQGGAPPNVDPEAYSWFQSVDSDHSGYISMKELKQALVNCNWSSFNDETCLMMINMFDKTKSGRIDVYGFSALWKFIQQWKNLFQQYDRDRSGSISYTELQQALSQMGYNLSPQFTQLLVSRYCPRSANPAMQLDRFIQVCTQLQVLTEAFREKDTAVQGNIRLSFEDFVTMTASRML
UniProt Q8NA72, sequence (Q8NA72 whole entry, looked up): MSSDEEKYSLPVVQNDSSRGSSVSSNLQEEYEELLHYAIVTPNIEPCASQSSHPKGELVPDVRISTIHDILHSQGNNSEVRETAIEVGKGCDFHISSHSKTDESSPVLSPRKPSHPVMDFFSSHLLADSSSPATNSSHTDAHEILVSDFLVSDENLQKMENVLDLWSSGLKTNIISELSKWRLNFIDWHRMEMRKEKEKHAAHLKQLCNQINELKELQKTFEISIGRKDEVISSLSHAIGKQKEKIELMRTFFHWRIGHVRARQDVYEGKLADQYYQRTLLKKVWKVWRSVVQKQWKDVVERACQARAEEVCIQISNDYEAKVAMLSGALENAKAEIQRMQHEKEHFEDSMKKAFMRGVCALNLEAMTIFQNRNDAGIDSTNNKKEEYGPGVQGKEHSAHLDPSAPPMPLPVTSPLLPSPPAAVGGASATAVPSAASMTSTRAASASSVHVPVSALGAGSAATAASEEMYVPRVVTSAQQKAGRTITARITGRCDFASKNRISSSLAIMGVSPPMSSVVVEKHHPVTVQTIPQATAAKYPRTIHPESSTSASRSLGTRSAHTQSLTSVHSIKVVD
UniProt Q9H7Z7, sequence (Q9H7Z7 whole entry, looked up): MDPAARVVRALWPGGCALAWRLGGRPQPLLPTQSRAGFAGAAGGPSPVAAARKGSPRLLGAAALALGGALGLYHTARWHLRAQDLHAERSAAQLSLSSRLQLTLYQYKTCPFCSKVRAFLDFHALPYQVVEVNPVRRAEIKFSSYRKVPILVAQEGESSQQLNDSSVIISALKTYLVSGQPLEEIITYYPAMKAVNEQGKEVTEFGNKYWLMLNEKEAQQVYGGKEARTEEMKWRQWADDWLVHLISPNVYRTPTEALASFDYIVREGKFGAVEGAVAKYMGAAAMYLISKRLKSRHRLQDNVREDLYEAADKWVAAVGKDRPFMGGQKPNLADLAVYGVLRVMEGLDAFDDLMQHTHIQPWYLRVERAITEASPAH
UniProt Q10713, sequence (Q10713 whole entry, looked up): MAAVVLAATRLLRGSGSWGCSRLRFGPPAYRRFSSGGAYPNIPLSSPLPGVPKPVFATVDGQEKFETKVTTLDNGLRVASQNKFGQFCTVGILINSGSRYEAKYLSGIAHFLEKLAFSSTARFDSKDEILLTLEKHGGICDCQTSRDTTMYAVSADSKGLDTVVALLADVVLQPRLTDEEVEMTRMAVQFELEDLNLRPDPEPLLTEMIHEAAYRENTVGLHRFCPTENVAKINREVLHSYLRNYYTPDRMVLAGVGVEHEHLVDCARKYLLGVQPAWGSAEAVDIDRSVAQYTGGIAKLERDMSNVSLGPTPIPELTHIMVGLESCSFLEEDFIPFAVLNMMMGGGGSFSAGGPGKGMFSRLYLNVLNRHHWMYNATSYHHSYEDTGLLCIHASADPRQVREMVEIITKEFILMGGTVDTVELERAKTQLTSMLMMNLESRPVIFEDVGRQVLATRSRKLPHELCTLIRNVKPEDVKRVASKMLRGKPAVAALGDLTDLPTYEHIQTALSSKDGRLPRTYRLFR
UniProt Q01813, sequence (Q01813 whole entry, looked up): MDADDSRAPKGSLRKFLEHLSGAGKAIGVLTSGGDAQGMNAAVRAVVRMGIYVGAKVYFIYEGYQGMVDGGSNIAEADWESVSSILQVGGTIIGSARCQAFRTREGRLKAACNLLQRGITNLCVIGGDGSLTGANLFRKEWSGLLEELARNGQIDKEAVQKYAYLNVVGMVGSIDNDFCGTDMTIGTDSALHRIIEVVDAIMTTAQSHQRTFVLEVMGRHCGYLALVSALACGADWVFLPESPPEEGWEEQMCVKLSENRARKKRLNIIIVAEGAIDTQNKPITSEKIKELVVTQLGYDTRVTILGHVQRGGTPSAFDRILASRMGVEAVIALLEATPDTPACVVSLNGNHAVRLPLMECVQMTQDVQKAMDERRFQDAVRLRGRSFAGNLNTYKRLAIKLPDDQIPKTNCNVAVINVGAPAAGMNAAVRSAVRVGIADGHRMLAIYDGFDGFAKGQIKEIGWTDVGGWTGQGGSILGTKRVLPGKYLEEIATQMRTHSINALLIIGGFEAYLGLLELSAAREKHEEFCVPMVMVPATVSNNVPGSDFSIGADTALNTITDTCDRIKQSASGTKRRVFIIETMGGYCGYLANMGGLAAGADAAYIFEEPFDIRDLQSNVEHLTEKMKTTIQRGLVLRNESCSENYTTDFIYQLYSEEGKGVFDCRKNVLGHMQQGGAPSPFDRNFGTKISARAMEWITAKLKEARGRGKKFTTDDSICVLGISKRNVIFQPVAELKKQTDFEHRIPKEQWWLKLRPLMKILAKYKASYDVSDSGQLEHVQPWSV
UniProt Q9Y6I8, sequence (Q9Y6I8 whole entry, looked up): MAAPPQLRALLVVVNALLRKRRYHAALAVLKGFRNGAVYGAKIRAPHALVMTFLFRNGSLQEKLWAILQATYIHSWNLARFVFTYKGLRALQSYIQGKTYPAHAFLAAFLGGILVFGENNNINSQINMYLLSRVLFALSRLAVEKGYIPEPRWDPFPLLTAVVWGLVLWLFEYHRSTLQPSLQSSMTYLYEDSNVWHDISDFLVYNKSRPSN
UniProt Q9NXJ5, sequence (Q9NXJ5 whole entry, looked up): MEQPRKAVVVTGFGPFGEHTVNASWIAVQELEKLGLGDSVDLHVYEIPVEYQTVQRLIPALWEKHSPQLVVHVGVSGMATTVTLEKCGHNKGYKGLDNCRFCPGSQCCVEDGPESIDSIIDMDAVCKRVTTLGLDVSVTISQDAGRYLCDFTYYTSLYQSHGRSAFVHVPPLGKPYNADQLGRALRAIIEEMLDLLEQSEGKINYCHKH
UniProt Q6P996, sequence (Q6P996 whole entry, looked up): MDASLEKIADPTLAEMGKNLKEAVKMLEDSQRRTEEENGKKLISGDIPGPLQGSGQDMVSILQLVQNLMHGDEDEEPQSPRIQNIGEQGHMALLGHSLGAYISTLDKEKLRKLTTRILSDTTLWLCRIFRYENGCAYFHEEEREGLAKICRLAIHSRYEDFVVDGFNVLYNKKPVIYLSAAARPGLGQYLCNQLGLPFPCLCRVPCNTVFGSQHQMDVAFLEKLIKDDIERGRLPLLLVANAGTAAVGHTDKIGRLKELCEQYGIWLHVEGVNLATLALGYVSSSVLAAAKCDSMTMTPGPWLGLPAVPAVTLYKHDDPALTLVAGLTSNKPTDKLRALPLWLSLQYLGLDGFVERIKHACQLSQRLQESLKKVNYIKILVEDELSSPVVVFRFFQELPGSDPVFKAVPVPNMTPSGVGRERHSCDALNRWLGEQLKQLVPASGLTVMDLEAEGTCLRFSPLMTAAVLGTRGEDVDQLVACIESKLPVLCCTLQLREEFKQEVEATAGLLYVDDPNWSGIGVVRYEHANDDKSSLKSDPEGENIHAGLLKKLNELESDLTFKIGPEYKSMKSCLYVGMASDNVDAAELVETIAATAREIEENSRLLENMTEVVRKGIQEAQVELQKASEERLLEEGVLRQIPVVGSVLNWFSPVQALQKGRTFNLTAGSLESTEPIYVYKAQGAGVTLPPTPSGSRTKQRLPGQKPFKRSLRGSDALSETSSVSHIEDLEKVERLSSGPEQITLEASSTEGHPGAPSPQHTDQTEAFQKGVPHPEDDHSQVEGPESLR
UniProt Q96C36, sequence (Q96C36 whole entry, looked up): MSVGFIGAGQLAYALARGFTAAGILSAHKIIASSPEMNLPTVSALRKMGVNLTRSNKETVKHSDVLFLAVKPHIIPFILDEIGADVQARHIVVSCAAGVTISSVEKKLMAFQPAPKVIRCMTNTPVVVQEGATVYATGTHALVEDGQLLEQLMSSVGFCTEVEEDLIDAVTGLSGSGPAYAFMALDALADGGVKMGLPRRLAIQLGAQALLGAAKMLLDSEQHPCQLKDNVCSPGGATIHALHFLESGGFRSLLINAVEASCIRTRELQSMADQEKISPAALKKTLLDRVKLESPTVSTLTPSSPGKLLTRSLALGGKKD

Compound in the first experiment: CC[C@@H]1C(=O)N(C)c2cnc(Nc3ccc(C(=O)N[C@H]4CC[C@H](N5CCN(CC6CC6)CC5)CC4)cc3OC)nc2N1C(C)C [volasertib]
As to the kind of experiment: log2 fold change, soluble protein after heating vs DMSO (PISA); higher = thermal stabilisation; K562 lysate, 10 uM; active = over 0.2 and 3.5 SD of the protein, either way, in both replicates (recomputed). An outline of the steps:
(§1)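 Following dounce homogenisation of K562 pellets in PBS pH 7.4 with 1 mM MgCl2, crude extract at 1 mg/mL protein was incubated for 30 min with 10 μM compound. Aliquots were then heated for 3 min over 48°C-58°C and pooled, NP-40 was added to 0.5% at 4°C, and soluble protein was recovered as the supernatant at 21,000xg for 90 min. Channel-sum-equalised TMTpro 16plex LC-MS/MS quantified this protein. Each value, from duplicates, is a log-two fold change in thermal stability relative to solvent controls.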
In the case of PDCD10 (UniProt Q9BUL8), the log2 fold change is 0.007 (inactive).

On to PGPEP1 (UniProt Q9NXJ5), for which the log2 fold change is -0.027 (inactive).

PRIM1 (UniProt P49642): the log2 fold change is -0.069 (inactive).

As to PPP1R8 (UniProt Q12972), the log2 fold change is -0.007 (inactive).

On to PELO (UniProt Q9BRX2), for which the log2 fold change is -0.066 (inactive).

As to PDCD6IP isoform 2 (UniProt Q8WUM4), the log2 fold change is -0.022 (inactive).

For PTGES2 (UniProt Q9H7Z7), the log2 fold change was 0.159 (inactive).

Consider PYURF (UniProt Q96I23), for which the log2 fold change was 0.059 (inactive).

For PMPCA (UniProt Q10713), the log2 fold change was -0.031 (inactive).

Turning to POLA1 (UniProt P09884), the log2 fold change is -0.012 (inactive).

For PHKG2 (UniProt P15735), the log2 fold change is 0.073 (inactive).

In the case of PRKACB isoform 2 (UniProt P22694), the log2 fold change was -0.01 (inactive).

Turning to POLB (UniProt P06746), the log2 fold change is -0.025 (inactive).

For PTPN1 (UniProt P18031), the log2 fold change is -0.04 (inactive).

In the case of PRPH isoform 2 (UniProt P41219), the log2 fold change is -0.028 (inactive).

Regarding PKN1 isoform 2 (UniProt Q16512), the log2 fold change is -0.009 (inactive).

Turning to PPP4R2 (UniProt Q9NY27), the log2 fold change was -0.014 (inactive).

Regarding PEF1 (UniProt Q9UBV8), the log2 fold change was 0.009 (inactive).

Turning to PXMP4 (UniProt Q9Y6I8), the log2 fold change was -0.039 (inactive).

On to POLR3E (UniProt Q9NVU0), for which the log2 fold change is -0.004 (inactive).

Consider PRKRA (UniProt O75569), for which the log2 fold change was -0.052 (inactive).

For PTK2 (UniProt Q05397), the log2 fold change is 0.145 (inactive).

On to PLIN2 (UniProt Q99541), for which the log2 fold change is 0.003 (inactive).

As for PHACTR4 isoform 2 (UniProt Q8IZ21), the log2 fold change is 0.023 (inactive).

For PTGR2 (UniProt Q8N8N7), the log2 fold change is -0.039 (inactive).

For PRMT5 (UniProt O14744), the log2 fold change is -0.007 (inactive).

Regarding PCYT1B (UniProt Q9Y5K3), the log2 fold change was 0.017 (inactive).

As to POC5 (UniProt Q8NA72), the log2 fold change is 0 (inactive).

As to PFKP (UniProt Q01813), the log2 fold change is 0.015 (inactive).

Take PDF (UniProt Q9HBH1): the log2 fold change is -0.004 (inactive).

Consider PYCR2 (UniProt Q96C36), for which the log2 fold change is 0.016 (inactive).

With PDE2A (UniProt O00408), the log2 fold change is 0.041 (inactive).

Turning to PRKACA (UniProt P17612), the log2 fold change is -0.043 (inactive).

PTPN2 (UniProt P17706): the log2 fold change is 0 (inactive).

Turning to PPFIA2 (UniProt O75334), the log2 fold change is 0.02 (inactive).

Consider PTP4A1 (UniProt Q93096), for which the log2 fold change is 0.036 (inactive).

In the case of PDXDC1 (UniProt Q6P996), the log2 fold change is -0.059 (inactive).

With PRKCSH isoform 2 (UniProt P14314), the log2 fold change was -0.052 (inactive).

Take POLD3 (UniProt Q15054): the log2 fold change was -0.045 (inactive).

Compound in a further experiment: CCn1c(C(=O)N(C2CC2)C2CC2)cc2c3c(ncn3C)c(Nc3cc(C)n(C)n3)nc21
The experiment is described as above. An outline of the steps:
as §1
As to PDCD10 (UniProt Q9BUL8), the log2 fold change is 0 (inactive).

For PGPEP1 (UniProt Q9NXJ5), the log2 fold change is 0.036 (inactive).

With PRIM1 (UniProt P49642), the log2 fold change was 0.062 (inactive).

PPP1R8 (UniProt Q12972): the log2 fold change was -0.031 (inactive).

Regarding PELO (UniProt Q9BRX2), the log2 fold change is -0.014 (inactive).

On to PDCD6IP isoform 2 (UniProt Q8WUM4), for which the log2 fold change is 0.032 (inactive).

Consider PTGES2 (UniProt Q9H7Z7), for which the log2 fold change was -0.053 (inactive).

Consider PYURF (UniProt Q96I23), for which the log2 fold change is 0.042 (inactive).

Take PMPCA (UniProt Q10713): the log2 fold change is -0.025 (inactive).

Consider POLA1 (UniProt P09884), for which the log2 fold change is 0.03 (inactive).

Consider PHKG2 (UniProt P15735), for which the log2 fold change is -0.007 (inactive).

With PRKACB isoform 2 (UniProt P22694), the log2 fold change is -0.072 (inactive).

With POLB (UniProt P06746), the log2 fold change is 0.032 (inactive).

PTPN1 (UniProt P18031): the log2 fold change was 0.033 (inactive).

Regarding PRPH isoform 2 (UniProt P41219), the log2 fold change was 0.098 (inactive).

Turning to PKN1 isoform 2 (UniProt Q16512), the log2 fold change is 0.024 (inactive).

For the target PPP4R2 (UniProt Q9NY27), the log2 fold change was -0.042 (inactive).

PEF1 (UniProt Q9UBV8): the log2 fold change was -0.001 (inactive).

As for PXMP4 (UniProt Q9Y6I8), the log2 fold change is 0.064 (inactive).

Turning to POLR3E (UniProt Q9NVU0), the log2 fold change is -0.012 (inactive).

With PRKRA (UniProt O75569), the log2 fold change is 0.041 (inactive).

For PTK2 (UniProt Q05397), the log2 fold change was 0.044 (inactive).

For PLIN2 (UniProt Q99541), the log2 fold change was 0.048 (inactive).

For the target PHACTR4 isoform 2 (UniProt Q8IZ21), the log2 fold change was -0.003 (inactive).

For PTGR2 (UniProt Q8N8N7), the log2 fold change was 0.069 (inactive).

As to PRMT5 (UniProt O14744), the log2 fold change is -0.009 (inactive).

Regarding PCYT1B (UniProt Q9Y5K3), the log2 fold change was 0.008 (inactive).

Consider POC5 (UniProt Q8NA72), for which the log2 fold change was -0.045 (inactive).

Turning to PFKP (UniProt Q01813), the log2 fold change was -0.007 (inactive).

PDF (UniProt Q9HBH1): the log2 fold change is 0.01 (inactive).

Regarding PYCR2 (UniProt Q96C36), the log2 fold change was -0.001 (inactive).

As to PDE2A (UniProt O00408), the log2 fold change was -0.173 (inactive).

With PRKACA (UniProt P17612), the log2 fold change is -0.081 (inactive).

On to PTPN2 (UniProt P17706), for which the log2 fold change was 0.005 (inactive).

Consider PPFIA2 (UniProt O75334), for which the log2 fold change is -0.127 (inactive).

PTP4A1 (UniProt Q93096): the log2 fold change was 0.019 (inactive).

As for PDXDC1 (UniProt Q6P996), the log2 fold change was -0.004 (inactive).

In the case of PRKCSH isoform 2 (UniProt P14314), the log2 fold change was -0.101 (inactive).

With POLD3 (UniProt Q15054), the log2 fold change is -0.013 (inactive).
